Consider 38 compounds from PubChem BioAssay (NCI).

SMILES strings stand for the structures. Values joined by “and” are separate entries in the source; they are usually repeats but may differ in a detail not shown here. Equal entries are not always repeated. About 83,000 compounds went through this panel and 20% of them were active in at least one assay; those are over-represented in the sample as a whole.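 Cell lines were cultured in 96-well plates, exposed to a single compound concentration, and assessed for percent growth 48 hours later.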 Values without a mark were called inactive. Active and inactive are the calls of the source. The calls were made as follows: active = growth percent below 10; inactive = the rest.

The first assay concerns HT29 colon. The assay can be described thus: NCI-60 one-dose screen, 48 h (100 = growth as untreated, 0 = no growth, -100 = all killed). The following applies: 10 µM unless noted.
On to `O=C(N=Nc1c(O)[nH]c2ccc(Cl)cc12)c1ccc2nc(-c3ccc(Cl)cc3)[nH]c2c1`, for which the growth is 16.9%.
On to `COc1cc(C=O)ccc1OC(=O)c1cc(-c2ccc(C)cc2)n(-c2ccc(S(C)(=O)=O)cc2)n1`, for which the growth is 113%.
On the same count and under the same terms, with `CC(C)CN1C(=O)/C(=C\C(=O)c2cc3ccccc3oc2=O)c2ccccc21` the figure was 114%; with `Nc1nc2cc(-c3ccc4ncnc(NCc5ccccc5)c4c3)ccc2o1`, 37.2%.
Consider `Cc1cccc(NCC(=O)N2CCN(c3ncnc4c3cnn4-c3ccccc3)CC2)c1`, for which the growth is 83.5%.
The same measure, in the same setting: with `Cn1cc(-c2cc(N)n3nc(-c4c[nH]c5ccccc45)cc3n2)c2cc(F)ccc21` the figure was -35.4% (active); with `CCCCCCCCCc1ccc(C(=O)Nc2cc(C)ccc2C(=O)OC)cc1`, 98.9%.
Still for that read-out and setting: with `NC1(c2ccc(-c3ccc4ncnc(NCc5ccccc5)c4c3)cn2)COC1` the figure was 122% and 108%; with `CCCCNC(=S)Nc1ccc(OCc2nc3ccc(Cl)cc3[nH]2)cc1`, 28.4%.
The same measure, in the same setting: the figure for `CCC1(OC(=O)c2ccccc2SSCCOC(=O)CCCCC2SCC3NC(=O)NC32)C(=O)OCc2c1cc1n(c2=O)Cc2cc3ccccc3nc2-1` (stereo not drawn) is 67.8%; for `COc1ccc(/C=C/c2nc3ccccc3c(=O)n2CC(=O)Nc2ccccc2)cc1` it is 83.3%.
`CC[C@]12C=CCN3CC[C@@]4(c5ccc(OC)cc5N(C)[C@H]4[C@@](O)(C(=O)OC)[C@@H]1OC(=O)CCCC[P+](c1ccc(F)cc1)(c1ccc(F)cc1)c1ccc(F)cc1)[C@@H]32`: the growth is 15.9%.
Same read-out and setting: the figure for `COc1ccccc1NC(=O)N/N=C/c1c[nH]c2ccccc12` is 4.72% (active).
On the same count and under the same terms, with `Cc1ccc(C2CC(c3ccc(NC(=O)Nc4ccccc4)cc3)=NN2c2ccc(S(C)(=O)=O)cc2)cc1` (stereo not drawn) the figure was -55.7% (active); with `CC1=C(C)C(=O)C(NCCN2CCOCC2)=C(Br)C1=O`, 93.7%; with `CC(=O)C[n+]1cccc2c3ccccc3ccc21`, 93.4%.
The same measure, in the same setting: with `Cc1nn(-c2ccccc2)c2nc(C)n(CC(=O)N/N=C/c3ccccc3O)c(=O)c12` the figure was 41.2%; with `O=C(CSc1nnc(-c2ccc(-c3nc4ccccc4[nH]3)cc2)o1)Nc1ccccc1`, 70.7%.
As to `Cc1cccc(-c2ccccc2Oc2ccc3nnc(Cl)n3n2)c1`, the growth is 107%.
For the compound `Oc1cncc(-c2ccc3ncnc(N4CCc5cc(F)c(Cl)cc54)c3c2)c1`, the growth was 57.8%.
With `CCOc1ccccc1[C@H]1C(C(=O)c2ccc(Cl)cc2)C2(N[C@@H]1c1ccccc1)C(=O)Nc1ccc(Br)cc12` (stereo partly drawn), the growth was -62.1% (active).
On the same count and under the same terms, the figure for `Cc1ccc2c(c1)/C(=C/C(=O)c1cc3ccccc3oc1=O)C(=O)N2` is 59.9%; for `Cc1ccc(C(=O)C[n+]2cccc3c4ccccc4ccc32)cc1` it is 12.5%.
Consider `COC(=O)CSC1=C(C)C(=O)C(OC)=C(OC)C1=O`, for which the growth is 103%.
Same read-out and setting: the figure for `CCCCCCCCc1ccc(C(=O)Nc2ccc(C)c(OP(=O)(O)O)c2)cc1` is 106%.

Another assay deals with SNB-75 CNS. The assay is described as above. The following applies: 10 µM unless noted.
`CS(=O)(=O)c1ccc(-n2nc(C(=O)NCc3ccccc3)cc2-c2ccc(Cl)cc2)cc1`: the growth is 89.7%.
Take `CCCCCCCCc1cccc(CC(=O)Nc2ccc(C)cc2C(=O)O)c1`: the growth is 74.1% [25 µM].
Turning to `COc1ccc(-c2cc(C(=O)Oc3ccc(C=O)cc3OC)nn2-c2ccc(S(C)(=O)=O)cc2)cc1`, the growth is 99.9%.
The same measure, in the same setting: with `O=C(NN1C(=O)/C(=C/C=C/c2ccc([N+](=O)[O-])o2)SC1=S)c1ccncc1` the figure was -38.6% (active); with `N#Cc1c(-c2ccc(F)cc2)nc(SCc2ccccc2)nc1N1CCNCC1`, -93% (active); with `COc1ccc(/C=C/C(=O)c2ccc(OC)c(S(N)(=O)=O)c2)c(C(F)(F)F)c1`, 37.6%.
The same measure, in the same setting: with `COc1ccccc1Nc1nnc(-c2c[nH]c3ccccc23)o1` the figure was 44%; with `COc1ccc2c(c1)N=c1c-2cc2c(O)[nH]c(=S)n2c1=O`, 6.9% (active); with `CS(=O)(=O)Nc1cc(-c2ccc3ncnc(N4CCc5cc(F)c(Cl)cc54)c3c2)cnc1Cl`, -17.7% (active).
On the same count and under the same terms, the figure for `CC(=O)Nc1ccc(S(=O)(=O)Nc2ccc(-c3ccc4c(c3)NC(=O)/C4=C\c3ccc[nH]3)cc2)cc1` is 108%.
In the case of `Cc1nn(-c2ccccc2)c2nc(C)n(CC(=O)N/N=C/c3cccc([N+](=O)[O-])c3)c(=O)c12`, the growth is 79.5%.
Still for that read-out and setting: with `CCC(=O)c1cc(C(=O)OC)c2ccc3c4ccccc4ccc3n12` the figure was 47%; with `Cc1ccc(C(=O)Nc2cc(-n3cnc(F)c3)cc(C(F)(F)F)c2)cc1C#Cc1cnc2cccnn12`, 132%.
Still for that read-out and setting: the figure for `O=C(N=Nc1c(O)[nH]c2ccc(Cl)cc12)c1ccc2nc(-c3ccc(Cl)cc3)[nH]c2c1` is -21.3% (active); for `COc1cc(C=O)ccc1OC(=O)c1cc(-c2ccc(C)cc2)n(-c2ccc(S(C)(=O)=O)cc2)n1` it is 104%.
The same measure, in the same setting: with `CC(C)CN1C(=O)/C(=C\C(=O)c2cc3ccccc3oc2=O)c2ccccc21` the figure was 82.6%; with `Nc1nc2cc(-c3ccc4ncnc(NCc5ccccc5)c4c3)ccc2o1`, -83.9% (active); with `Cc1cccc(NCC(=O)N2CCN(c3ncnc4c3cnn4-c3ccccc3)CC2)c1`, 53.5%.
For `Cn1cc(-c2cc(N)n3nc(-c4c[nH]c5ccccc45)cc3n2)c2cc(F)ccc21`, the growth is 71.5%.
Same read-out and setting: the figure for `CCCCCCCCCc1ccc(C(=O)Nc2cc(C)ccc2C(=O)OC)cc1` is 117%; for `NC1(c2ccc(-c3ccc4ncnc(NCc5ccccc5)c4c3)cn2)COC1` it is 115% and 103%.
Still for that read-out and setting: the figure for `CCCCNC(=S)Nc1ccc(OCc2nc3ccc(Cl)cc3[nH]2)cc1` is 26.4%.
Same read-out and setting: with `CCC1(OC(=O)c2ccccc2SSCCOC(=O)CCCCC2SCC3NC(=O)NC32)C(=O)OCc2c1cc1n(c2=O)Cc2cc3ccccc3nc2-1` (stereo not drawn) the figure was 81.3%; with `COc1ccc(/C=C/c2nc3ccccc3c(=O)n2CC(=O)Nc2ccccc2)cc1`, -35% (active); with `CC[C@]12C=CCN3CC[C@@]4(c5ccc(OC)cc5N(C)[C@H]4[C@@](O)(C(=O)OC)[C@@H]1OC(=O)CCCC[P+](c1ccc(F)cc1)(c1ccc(F)cc1)c1ccc(F)cc1)[C@@H]32`, -5.3% (active).
As to `COc1ccccc1NC(=O)N/N=C/c1c[nH]c2ccccc12`, the growth was 20.8%.
Same read-out and setting: the figure for `Cc1ccc(C2CC(c3ccc(NC(=O)Nc4ccccc4)cc3)=NN2c2ccc(S(C)(=O)=O)cc2)cc1` (stereo not drawn) is 56.9%; for `CC1=C(C)C(=O)C(NCCN2CCOCC2)=C(Br)C1=O` it is 106%; for `CC(=O)C[n+]1cccc2c3ccccc3ccc21` it is 113%.
Regarding `Cc1nn(-c2ccccc2)c2nc(C)n(CC(=O)N/N=C/c3ccccc3O)c(=O)c12`, the growth is 76.1%.
On the same count and under the same terms, the figure for `O=C(CSc1nnc(-c2ccc(-c3nc4ccccc4[nH]3)cc2)o1)Nc1ccccc1` is 46.6%; for `Cc1cccc(-c2ccccc2Oc2ccc3nnc(Cl)n3n2)c1` it is 89.4%; for `Oc1cncc(-c2ccc3ncnc(N4CCc5cc(F)c(Cl)cc54)c3c2)c1` it is 25.6%.
Still for that read-out and setting: with `CCOc1ccccc1[C@H]1C(C(=O)c2ccc(Cl)cc2)C2(N[C@@H]1c1ccccc1)C(=O)Nc1ccc(Br)cc12` (stereo partly drawn) the figure was 44.4%; with `Cc1ccc2c(c1)/C(=C/C(=O)c1cc3ccccc3oc1=O)C(=O)N2`, 88.7%.
Still for that read-out and setting: with `Cc1ccc(C(=O)C[n+]2cccc3c4ccccc4ccc32)cc1` the figure was 43%; with `COC(=O)CSC1=C(C)C(=O)C(OC)=C(OC)C1=O`, 66.6%; with `CCCCCCCCc1ccc(C(=O)Nc2ccc(C)c(OP(=O)(O)O)c2)cc1`, 89.8%.
